This is a sample that favours compounds with a hit; in the whole collection about 3.8% have one here.
ATXN viability: reduces viability in counter-screen for ATXN expression inhibitors | S2 cells (HEK-293 line with an ATXN2-luciferase reporter) viability, CellTiter-Fluor protease fluorescence, 24 h | AID 651635 | Potency, µM (highest dose often 56.7 µM), actives largely listed as cytotoxic | actives 0.49% (n = 400,000); also: nearly all actives have a fitted effect of over 40% in size
TGFb SMAD3 inh: blocks TGF-b signaling | AID 588855 | actives 1.2% (n = 410,000) | Potency, µM (titrated, usually from 46.1 µM), without a hit: at the highest dose activity, negative = inhibition, usual class: inhibitors | HepG2 CAGA-GFP TGF-b/SMAD3 reporter, GFP fluorescence, 18 h; TGF-beta stimulated, 500 pg/mL final; also: % is scaled to controls: 0 for no effect and ±100 for the full control effect; nearly all actives have a fitted effect of over 65% in size
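Cell-based qHTS in HEPG2 carrying a CAGA-GFP Smad reporter; compounds added before 500 pg/mL final TGF-beta, 18 h incubation at 37 degrees C, GFP fluorescence quantified per cell by imaging cytometry.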
A549 viability: A549 cytotoxicity, counter-screen for Nrf2 inhibitors; A549 ARE-Fluc cells, CellTiter-Fluor viability, 18-24 h; Potency, µM (top dose mostly 46 µM), without a hit: at the top dose activity change, negative = cytotoxicity, most hits filed as inhibitors; actives 0.16% (n = 390,000); also: % is scaled to controls: 0 for no effect and ±100 for the full control effect
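A549 ARE-Fluc cells in 5% FBS OPTI-MEM, 5000 cells/well, rested 2 h then exposed to compounds in concentration-response for 18-24 h at 37 °C. Viability by CellTiter-Fluor fluorescence (Ex 405/Em 525) after 30 min; luciferase luminescence (BugLite, 15 min, RT) read afterwards.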
ATXN2 expr inh: reduces ATXN2 reporter expression in HEK-293 cells; actives 0.72% (n = 360,000); HEK-293 ATXN2-luciferase reporter, luminescence, 24 h; Potency, µM (titrated, usually from 57 µM), for inactives: at the highest dose activity change, negative = inhibition, actives largely listed as inhibitors; also: % is scaled to controls: 0 for no effect and ±100 for the full control effect; nearly all actives have a fitted effect of over 55% in size
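qHTS (up to 57 uM final) was run with 24 h compound exposure of reporter cells at 37 °C. Each well was multiplexed: SteadyGlo luminescence measured ATXN2-luciferase expression after a fluorogenic Gly-Phe-AFC viability readout (25 uM final).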
HepG2 viability: HepG2 cytotoxicity, counter-screen for TGF-b inhibitors | HepG2 CAGA-GFP viability, ATP luminescence, 18 h | Potency, µM (top dose mostly 46.1 µM), inactives show at the top dose activity change, negative = cytotoxicity, hits mostly cytotoxic | actives 0.76% (n = 410,000)
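HepG2 CAGA-GFP cells (1000/well, DMEM with 1% FBS) received compound, then TGF-beta at 500 pg/mL final, and were incubated 18 hours at 37 degrees C. Viability was read by CellTiter-Glo luminescence. Media-only wells were set as complete cell-killing and DMSO as no toxicity.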
Nrf2 block: blocks Nrf2 signaling | Potency, µM (highest dose often 46 µM), without a hit: top-dose activity change, negative = inhibition, most hits filed as inhibitors | actives 2.1% (n = 360,000) | A549 ARE-Fluc reporter, luciferase luminescence, 18-24 h; also: % is scaled to controls: 0 for no effect and ±100 for the full control effect; nearly all actives have a fitted effect of over 60% in size
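Concentration-response testing used A549 ARE_Fluc cells at 5000 cells/well. Following an 18-24 h compound incubation, viability was read by fluorescence (Ex 405/Em 525) and luciferase output by luminescence.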
Starred values were filed as active, the others as inactive; i = inactive; ? = inconclusive; nt = no result shown. Calls follow the shape of the dose curve; as a rule, active = well fitted curve in the direction sought with a large enough effect; inconclusive = small, poorly fitted or top-dose-only effect, or another doubt; inactive = no such curve, though single readings can be large; an effect the other way counts as inactive or inconclusive. Potency is read from the fitted curve at half-maximal effect.

SMILES	ATXN viability	TGFb SMAD3 inh	A549 viability	ATXN2 expr inh	HepG2 viability	Nrf2 block
Cc1ccc(-c2noc(C3CCCN(S(=O)(=O)c4ccc5ccccc5c4)C3)n2)o1 (stereo unspecified)	i	-17.3%	-3.7%	0.6%	-57.4%	?
O=C(Nc1ccccc1)c1csc(-c2ccccc2)n1	i	-28.3%	-2.5%	38.5%	-2.5%	?
O=C(Nc1ccc(F)cc1)c1cc(-c2ccncc2)nc2c(Cl)cccc12	i	2.3%	-1.8%	-30.2%	-16.4%	12.2%
CCOCCOC(=O)c1[nH]c2c(c1C)C(=O)CC(c1ccc(OC)c(OC)c1)C2 (stereo unspecified)	i	0.0%	-1.1%	-18.2%	-6.1%	20.6µM*
COc1ccc(N2CCN(S(=O)(=O)c3ccc4c(c3)CC(C)N4C(=O)C3CC3)CC2)cc1 (stereo unspecified)	i	-2.0%	-1.3%	-16.9%	-6.1%	9.9%
Cn1c(=O)c2c(-c3ccc(Br)cc3)n(CCc3ccccc3)cc2n(C)c1=O	?	10µM*	-12.8%	?	-54.3%	?
Cc1ccc(-c2ccc(/C=N/NC(N)=S)o2)cc1	i	?	1.9%	32.2%	-18.3%	?
O=C(CNCc1ccc(Cl)cc1)Nc1cc(S(=O)(=O)N2CCCC2)ccc1Cl	?	?	-6.8%	-19.9%	-0.6%	?
O=C(Nc1nnc(S(=O)(=O)N2CCc3ccccc32)s1)c1ccccc1	i	?	-8.8%	10.0%	-39.4%	?
Cc1cc(C)c(S(=O)(=O)NCCc2ccncc2)c(C)c1	i	-1.8%	-3.2%	-27.3%	-6.2%	-28.2%
O=C(O)CCCCCCCCCCP(=O)(c1ccccc1)c1ccccc1	?	-2.5%	0.5%	0.7%	15.1%	-17.4%
CCc1ccc(NC(=O)C(C)OC(=O)c2ccc(NS(=O)(=O)c3ccc(C)c([N+](=O)[O-])c3)cc2)cc1 (stereo unspecified)	?	?	?	-25.2%	-1.8%	20.6µM*
COC(=O)c1ccc(-n2c(C)cc(C(=O)CCl)c2C)cc1	29.9µM*	20µM*	-0.1%	15µM*	12.6µM*	-4.4%
CCOC(=O)c1ccc(NC(=O)c2nc(SC(C)C)ncc2Cl)cc1	i	-19.4%	0.0%	-23.7%	-24.2%	14.6%
Cc1cccc(NC(=O)CN2CCN(C(=O)CN3C(=O)NC4(CC(C)CC(C)(C)C4)C3=O)CC2)c1C (stereo unspecified)	i	-14.2%	-11.2%	-14.8%	-7.9%	16.4µM*
CS(=O)(=O)N1CCN(c2nnc(-c3ccccc3)c3ccccc23)CC1	i	-1.6%	-2.8%	-8.4%	-15.5%	-21.5%
CCCn1c(=N)n(CC(=O)c2ccco2)c2ccccc21	i	0.7%	-3.3%	1.7%	-9.4%	nt
O=C(CCCCCN1C(=O)c2ccccc2C1=O)Oc1ccc2c3c(c(=O)oc2c1)CCC3	i	3.8%	0.2%	-7.6%	9.7%	-1.9%
CCCCN(C(=O)C(C)Oc1ccc(Br)cc1)c1c(N)n(Cc2ccccc2)c(=O)[nH]c1=O (stereo unspecified)	i	-18.6%	3.2%	-7.9%	-51.3%	-27.1%
CCCCN(C)CC(O)Cn1cc(/C=C/C(=O)c2ccc(OC)c(OC)c2)c2ccccc21 (stereo unspecified)	nt	?	?	22.4µM*	-98.5%	19.7%
CCCCNC(=S)Nc1ccc([N+](=O)[O-])cc1	i	11.2µM*	?	-19.9%	-47.8%	18.4µM*
CCN1CCN(c2ccc(S(=O)(=O)N3CCOCC3)cc2NC(=O)c2ccc(OCC(C)C)cc2)CC1	i	10.1%	-23.1%	nt	-0.8%	9.2µM*
C=C1C(=O)C=C[C@]2(C)C[C@@H]3OC(=O)[C@](C)(O)[C@H]3C[C@@H]12	?	?	-27.2%	10µM*	-70.4%	?
Brc1ccc2ncnc(Nc3ccc(N4CCOCC4)cc3)c2c1	i	4.1%	-18.1%	30.1%	-8.5%	11.6µM*
Cc1ccc2cccc(OC(=O)/C=C\c3ccccc3)c2n1	?	?	-7.9%	-15.6%	-64.0%	-2.7%
SMILES	ATXN viability	TGFb SMAD3 inh	A549 viability	ATXN2 expr inh	HepG2 viability	Nrf2 block
CCOc1ccc(-c2csc(/C(C#N)=C\c3ccc(O)c([N+](=O)[O-])c3)n2)cc1	nt	5.01µM*	16.4µM*	?	-6.7%	?
CCOC(=O)c1cc(-c2ccc(OC)c(S(=O)(=O)N3CCN(c4ccccc4)CC3)c2)on1	nt	-19.7%	3.3%	nt	0.1%	?
Oc1ccc2ccccc2c1N=Nc1ccccn1	nt	-46.2%	?	?	-21.0%	?
O=C(NC(c1ccc(F)cc1)c1ccc2ccccc2n1)C1CCN(CCOc2ccc(Cl)cc2Cl)CC1 (stereo unspecified)	nt	?	nt	?	11.2µM*	nt
Cc1ccc(NS(=O)(=O)c2cccc(C(=O)Nc3cccnc3)c2)c(C)c1	i	-4.6%	-8.8%	-4.8%	-15.4%	8.2µM*
O=C(COc1ccc(F)cc1)Nc1nnc(S(=O)(=O)N2CCc3ccccc32)s1	i	12.6µM*	3.7%	-4.6%	-29.3%	11.4%
CCOc1ccc(N(CC)C(=O)c2cc3c(s2)-c2ccccc2OC3)cc1	i	?	5.1%	?	-32.2%	?
Cc1ccc(C(=O)NNC(=S)NC(=O)c2ccc(Cl)cc2)cc1	i	16.1%	?	?	-32.3%	16.4µM*
CCC(=O)N1CCc2cc(S(=O)(=O)Nc3ccc4c(c3)OCCO4)ccc21	i	-9.8%	-17.4%	-13.2%	0.5%	20.6µM*
Cc1oc(C(C)(C)C)c(CN2CCOCC2)c1C(=O)O	i	2.3%	0.1%	-17.4%	14.8%	-5.9%
Fc1cccc(CNc2ncnc3cc(Cl)ccc23)c1F	i	?	-3.3%	nt	-35.8%	18.4µM*
Cc1ccc(S(=O)(=O)/C(=C/Cl)NC(=O)c2ccccc2)cc1	?	?	-7.1%	10µM*	-2.5%	18.4µM*
FC(F)(F)c1cc(-c2ccccc2)nc(N2CCCCC2)n1	i	?	3.4%	-2.7%	-6.7%	nt
CC(C)(C)c1cc(CCC(=O)NCCc2ccccn2)cc(C(C)(C)C)c1O	i	-1.7%	-2.7%	-0.6%	-8.4%	-18.0%

High-throughput results (PubChem)
